Reference: PubChem BioAssay AID1851 (National Center for Advancing Translational Sciences (NCATS), 2009)
Screen size: about 16,000 compounds; about 2,600 (16%) were called active. Not shown: some 20% with an inconclusive outcome. Calls follow the shape of the dose curve; as a rule, active = well fitted curve in the direction sought with a large enough effect; inconclusive = small, poorly fitted or top-dose-only effect, or effect the other way; inactive = no such curve, though single readings can be large or run the other way. Only a sample is shown.

Each compound was assayed against Cytochrome P450 2D6 (Homo sapiens) (UniProt P10635) (assay: Cytochrome panel assay with activity outcomes). Conditions: recombinant CYP, pro-luciferin dealkylation, luminescence, p450-cyp2d6; series mostly up to 57.1 µM; activity, negative = inhibition: at the top concentration.
% is scaled to controls: 0 for no effect and ±100 for the full control effect.

Sequence of Cytochrome P450 2D6 (Homo sapiens) (P10635 whole entry, looked up): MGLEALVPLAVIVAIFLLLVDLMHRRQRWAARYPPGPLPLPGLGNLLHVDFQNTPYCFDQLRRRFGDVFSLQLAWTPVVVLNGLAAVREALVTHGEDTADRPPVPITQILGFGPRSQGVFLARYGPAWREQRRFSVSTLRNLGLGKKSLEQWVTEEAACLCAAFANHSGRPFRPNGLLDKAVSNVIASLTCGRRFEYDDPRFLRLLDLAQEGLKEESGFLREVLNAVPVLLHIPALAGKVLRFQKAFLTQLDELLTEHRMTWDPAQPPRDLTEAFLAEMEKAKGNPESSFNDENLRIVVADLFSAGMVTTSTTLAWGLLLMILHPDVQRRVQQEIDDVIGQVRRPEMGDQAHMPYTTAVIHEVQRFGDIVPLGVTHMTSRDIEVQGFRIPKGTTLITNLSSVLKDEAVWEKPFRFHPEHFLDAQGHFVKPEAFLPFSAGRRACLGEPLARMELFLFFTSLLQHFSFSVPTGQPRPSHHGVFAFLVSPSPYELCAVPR

Row | SMILES | activity, negative = inhibition | AC50
1 | CC(C)(C)C(=O)N1CCC(O)(CS(=O)(=O)Cc2ccc(Cl)cc2)CC1 | -2.72% (inactive) | 
2 | CC1=C(C)/C(=N\OC(=O)/C=C/c2ccccc2)C=CC1=O | -17.9% (inactive) | 
3 | Nc1c(S(N)(=O)=O)cc(S(N)(=O)=O)cc1S(N)(=O)=O | 18.8% [at 11.4 µM] (inactive) | 
4 | Cc1c(C)c(C)c(CC2(C)CSC2)c(CC2(C)CSC2)c1C | 7.89% [at 11.4 µM] (inactive) | 
5 | CCOC(=O)c1cc(CC)sc1NC(=O)C(c1ccccc1)c1ccccc1 | -0.533% (inactive) | 
6 | CCN1C(=O)C(CC(=O)Nc2ccc(OC)cc2)N(Cc2cccnc2)C1=S (stereo not given) | -21.7% (inactive) | 
7 | CCc1cc(Cl)c(OC)c(C(=O)NC[C@@H]2CCCN2CC)c1O |  | 0.0501 µM (active)
8 | CCCCOc1ccc(C(=O)N/C(=C\c2cccc([N+](=O)[O-])c2)C(=O)OCCC)cc1 | 0.716% (inactive) | 
9 | Clc1ccc(-c2nnc(-c3ccc(Br)cc3)c(N3CCSCC3)n2)cc1 | -5.11% (inactive) | 
10 | CC(C)[C@H](NC(=O)OC(C)(C)C)[C@@H](O)CC(=O)OC(C)(C)C |  | 3.16 µM (active)
11 | Cc1ccccc1-n1c(=O)cc(N2CC(C)OC(C)C2)[nH]c1=O (stereo not given) | -2.9% (inactive) | 
12 | COCCN(C(=O)c1ccco1)c1nnc(-c2ccc(OC)cc2)s1 | -15.8% (inactive) | 
13 | CCc1ccc(OCC(=O)OC2CCS(=O)(=O)C2)cc1 (stereo not given) | 12.6% (inactive) | 
14 | Cn1nnnc1SCc1ccc(C(=O)Nc2ccc(Br)cc2)cc1 | -9.28% (inactive) | 
15 | CC(C)=CCC/C(C)=C/CO/N=C1/C[C@@H](O)[C@@H](O)[C@@H]2[C@@H]3C(=O)N(Cc4ccccc4)C(=O)[C@H]3CC[C@@H]12 | 15% [at 11.4 µM] (inactive) | 
16 | CN(C)c1ccc(O)c2c1C[C@H]1C[C@H]3[C@@H](N(C)C)C(=O)C(C(N)=O)=C(O)[C@]3(O)C(=O)C1=C2O | 0.499% [at 25.6 µM] (inactive) | 
17 | O=C(OCC1CC(c2ccccc2)=NO1)c1ccc(Cl)cc1 (stereo not given) | -3.1% (inactive) | 
18 | COCC(=O)N(C)c1nnc(-c2ccc([N+](=O)[O-])cc2)s1 | 6.42% (inactive) | 
19 | CC(C)(Oc1ccc(-c2cccc3ccccc23)cc1)C(=O)O | 11.3% [at 11.4 µM] (inactive) | 
20 | O=C(c1ccco1)N1CCC2(CCCN(Cc3ccncc3)C2)CC1 |  | 3.16 µM (active)
21 | FC(F)(F)c1nnc2c(Sc3ccc(Cl)cc3)nc3ccccc3n12 | 1.4% (inactive) | 
22 | O=C(O)c1ccc(SSc2ccc(C(=O)O)cn2)nc1 | -10.6% [at 11.4 µM] (inactive) | 
23 | COc1ccc(C(=O)NN)cc1COc1ccc(Br)cc1 |  | 12.6 µM (active)
24 | COc1ccc(C(=O)N2CCC[C@@]3(CCN(Cc4ccccc4)C3)C2)cc1 |  | 7.94 µM (active)
25 | Cc1c(C)n(C(=O)CN2CCC(C)CC2)c2ccccc12 |  | 3.16 µM (active)

Row | SMILES | activity, negative = inhibition | AC50
26 | Nc1ncnc2c1nc(Sc1ccc(Cl)cc1)n2[C@@H]1O[C@H]2COP(=O)(O)O[C@@H]2[C@H]1O | -5.59% (inactive) | 
27 | O=C1C2C3C=CC(CC3)C2C(=O)N1/N=C/c1ccccc1O (stereo not given) | 18.7% (inactive) | 
28 | O=C(CC1(O)CCCCC1)OC1CCCC1 | -5.94% [at 11.4 µM] (inactive) | 
29 | CO[C@H]1COC(=O)C/C=C\[C@@H](C)COC(=O)[C@H]2CCCN2C(=O)C/C=C\[C@H]1C | -1.87% [at 11.4 µM] (inactive) | 
30 | CC(=O)OC[C@@H]1O[C@H](C/C=N\O[C@@H]2O[C@H](COC(C)=O)[C@@H](OC(C)=O)[C@H](OC(C)=O)[C@H]2OC(C)=O)C=C[C@@H]1OC(C)=O |  | 3.98 µM (active)
31 | Cc1cc(C)cc(-n2c(O)c(C=NC3CCS(=O)(=O)C3)c3ccccc3c2=O)c1 (stereo not given) | 15.4% (inactive) | 
32 | CO[C@H]1COC(=O)CCC[C@H](C)[C@@H](OC)COC(=O)C/C=C\[C@@H]1C | -0.797% [at 11.4 µM] (inactive) | 
33 | CC(C)(C)c1ccc(C(=O)NC(Cc2ccccc2)C(=O)O)cc1 (stereo not given) | 28.5% (inactive) | 
34 | C[C@H]1[C@H](C)OC(=O)C[C@H](O)C[C@H](O)C[C@H](O)CC[C@H](O)[C@H](O)CC(=O)C[C@H](O)[C@H](C(=O)O)[C@H](O)C[C@H](O[C@@H]2O[C@@H](C)[C@H](O)[C@@H](N)[C@@H]2O)C=CC=CC=CC=CCCC=CC=C[C@@](C)(O)[C@H]1O | -1.84% [at 11.4 µM] (inactive) | 
35 | COc1ccc(-c2nc(-c3cccc(C)c3)nc(N3CCN(C)CC3)c2C#N)cc1 | -4.97% (inactive) | 
36 | N#CCCn1c(=O)cnc2cnc(Oc3ccccc3)nc21 | 2.41% (inactive) | 
37 | O=C(c1ccc(Cl)cc1)N1CCCC(c2ccccc2)=N1 | -18.1% (inactive) | 
38 | Cc1noc(NS(=O)(=O)c2ccc(NC(=O)c3ccc(Br)o3)cc2)c1C | 0.162% (inactive) | 
39 | C[C@@H]1O[C@H]2C3=C(C(=O)[C@H]4O[C@@H]4[C@H]3O)[C@@H]1[C@@H]1[C@@H](C)OC=C3[C@H](O)[C@H]4O[C@@H]4/C(=N\OCc4ccccc4)[C@]312 | -8.47% [at 11.4 µM] (inactive) | 
40 | CCC(C)Nc1c([N+](=O)[O-])cc(C)cc1[N+](=O)[O-] (stereo not given) | -14.5% (inactive) | 
41 | CCC1(C)Nc2ccccc2C(=O)N1O (stereo not given) | 18.2% (inactive) | 
42 | O=C(O)c1ccc(S(=O)(=O)N=Nc2c(O)[nH]c3ccccc23)cc1 | 17% [at 11.4 µM] (inactive) | 
43 | CC(=O)OC[C@@H]1O[C@@H](O/N=C2/C[C@@H](O)[C@@H](O)[C@@H]3[C@@H]4C(=O)N(C(C)(C)C)C(=O)[C@H]4CC[C@@H]23)[C@H](OC(C)=O)[C@H](OC(C)=O)[C@@H]1OC(C)=O | -13.3% [at 11.4 µM] (inactive) | 
44 | O=C(O)c1c[nH]c2cc(OCc3ccccc3)ccc2c1=O | 4.69% [at 11.4 µM] (inactive) | 
45 | COCCNc1nc(SCc2ccccc2)nc2sc3c(c12)CCC3 | -18.8% (inactive) | 
46 | COc1ccc(-c2nc3cnc(N4CCN(C)CC4)nc3n(C3CC3)c2=O)cc1 | 5.09% (inactive) | 
47 | CN(C)CCCO[C@H]1[C@H]([C@H](O)CO)O[C@H]2OC(C)(C)O[C@@H]21 | 3.96% (inactive) | 
48 | O=C(Nc1cccnc1Cl)C1c2ccccc2Oc2ccccc21 | 9.13% (inactive) | 
49 | CN(Cc1ccco1)c1ccnc(-c2cccc(NS(C)(=O)=O)c2)n1 |  | 20 µM (active)
50 | C/C(CCC(=O)OC[C@@H]1O[C@H](C#Cc2ccccc2)C=C[C@@H]1Oc1ccc(C)cc1)=N/O[C@@H](C)CN1CCCc2nc(C)c(C)cc21 |  | 3.16 µM (active)
